According to PubChem BioAssay (NCI):
The panel holds about 83,000 compounds, 20% with a hit somewhere; the sample as a whole holds those more often.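 96-well plates, one dose, 48 hours. Percent growth reported; active if below 10.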 Active and inactive are the calls of the source.

Tests used:
Test in all cases: NCI-60 one-dose screen, 48 h (100 = growth as untreated, 0 = no growth, -100 = all killed)
Settings in all cases: 10 µM unless noted
HCT-15 colon = test system: HCT-15 colon
HT29 colon = test system: HT29 colon
SNB-75 CNS = test system: SNB-75 CNS
SNB-19 CNS = test system: SNB-19 CNS
PC-3 prostate = test system: PC-3 prostate
SK-MEL-5 melanoma = test system: SK-MEL-5 melanoma
UACC-62 melanoma = test system: UACC-62 melanoma
LOX IMVI melanoma = test system: LOX IMVI melanoma
SK-MEL-28 melanoma = test system: SK-MEL-28 melanoma
SK-MEL-2 melanoma = test system: SK-MEL-2 melanoma
EKVX NSCLC = test system: EKVX NSCLC
SN12C renal = test system: SN12C renal
UO-31 renal = test system: UO-31 renal
TK-10 renal = test system: TK-10 renal
ACHN renal = test system: ACHN renal
CAKI-1 renal = test system: CAKI-1 renal
A498 renal = test system: A498 renal
CCRF-CEM leukemia = test system: CCRF-CEM leukemia
MOLT-4 leukemia = test system: MOLT-4 leukemia
U251 CNS = test system: U251 CNS

Measured: growth

Cc1nc2ccccc2n1C(=O)C[C@@H]1NC(=S)NC1=O
inactive: HCT-15 colon 93% | HT29 colon 105% | SNB-75 CNS 74.1% | SNB-19 CNS 98.3% | PC-3 prostate 105% | SK-MEL-5 melanoma 100% | UACC-62 melanoma 97.1% | LOX IMVI melanoma 95.3% | SK-MEL-28 melanoma 99.2% | SK-MEL-2 melanoma 113% | EKVX NSCLC 93.6% | SN12C renal 103% | UO-31 renal 78.3% | TK-10 renal 90.9% | ACHN renal 96.5% | CAKI-1 renal 91.5% | A498 renal 94.9% | CCRF-CEM leukemia 109% | MOLT-4 leukemia 100%

CC(=O)c1nc2ccccc2n1CC(=O)c1cccc(Cl)c1
active: CAKI-1 renal 5.79% | CCRF-CEM leukemia 5.08% | MOLT-4 leukemia 4.87%
inactive: HCT-15 colon 27.3% | HT29 colon 94% | SNB-75 CNS 21% | SNB-19 CNS 24.1% | U251 CNS 14.3% | UACC-62 melanoma 31.5% | SK-MEL-28 melanoma 67.7% | SK-MEL-2 melanoma 61.9% | EKVX NSCLC 17.1% | SN12C renal 31.9% | UO-31 renal 28.3% | TK-10 renal 34.3% | ACHN renal 51.3% | A498 renal 88.5%

CN(C)c1ccc(N=Nc2ccc(Br)cn2)c(O)c1
inactive: HCT-15 colon 28.3% | HT29 colon 21.9% | SNB-75 CNS 39.1% | SNB-19 CNS 19.6% | U251 CNS 11.4% | SK-MEL-28 melanoma 29.9% | SK-MEL-2 melanoma 18.8% | EKVX NSCLC 14.3% | SN12C renal 12.3% | TK-10 renal 33.9% | A498 renal 53.9%
active: UACC-62 melanoma -45.3% | UO-31 renal 3.75% | ACHN renal 7.81% | CCRF-CEM leukemia -0.72% | MOLT-4 leukemia 1.73%

O=C(O)COc1ccc(Cl)cc1C1CCCCC1
inactive: HCT-15 colon 106% | HT29 colon 104% | SNB-75 CNS 88.1% | SNB-19 CNS 99.9% | U251 CNS 102% | LOX IMVI melanoma 106% | SK-MEL-28 melanoma 108% | SK-MEL-2 melanoma 103% | EKVX NSCLC 117% | SN12C renal 98.5% | UO-31 renal 87.6% | TK-10 renal 101% | ACHN renal 107% | CAKI-1 renal 99.4% | A498 renal 90.2% | CCRF-CEM leukemia 92.1% | MOLT-4 leukemia 87.9%

Oc1cccc(-c2nc(N3CCOCC3)c3c4c(sc3n2)CCCC4)c1
inactive: HCT-15 colon 49.1% | HT29 colon 94.7% | SNB-19 CNS 62.3% | U251 CNS 52.7% | UACC-62 melanoma 43.8% | LOX IMVI melanoma 50% | SK-MEL-28 melanoma 57.8% | EKVX NSCLC 34.4% | SN12C renal 38.8% | UO-31 renal 13.1% | TK-10 renal 70.6% | ACHN renal 38.3% | CAKI-1 renal 69.8% | A498 renal 114% | CCRF-CEM leukemia 60.5% | MOLT-4 leukemia 24%
active: SNB-75 CNS 7.14%

O=C(COc1cccc(/C=C2\CSc3ccccc3C2=O)c1)Nc1nccs1
inactive: HCT-15 colon 75.5% | HT29 colon 15.9% | SNB-75 CNS 22.2% | SNB-19 CNS 79.5% | U251 CNS 41.8% | SK-MEL-2 melanoma 69.3% | EKVX NSCLC 25.5% | SN12C renal 89.4% | UO-31 renal 60.1% | TK-10 renal 70% | ACHN renal 69.9% | CAKI-1 renal 78.1%
active: LOX IMVI melanoma -100% | SK-MEL-28 melanoma -0.13% | CCRF-CEM leukemia 4.26% | MOLT-4 leukemia -51.1%

COc1ccc(SC2c3ccc(C)cc3Oc3nc(N)c(C#N)c(N)c32)cc1 (centres undefined)
active: HCT-15 colon -79.9% | HT29 colon -65.1% | SNB-75 CNS -45.5% | SNB-19 CNS -69.3% | U251 CNS -93.3% | UACC-62 melanoma -46.2% | LOX IMVI melanoma -94.3% | SK-MEL-28 melanoma -82.3% | SK-MEL-2 melanoma -59.8% | EKVX NSCLC -10.8% | SN12C renal -94.3% | UO-31 renal -95.9% | TK-10 renal -97.9% | ACHN renal -98.1% | CCRF-CEM leukemia -33.5% | MOLT-4 leukemia -24.7%
inactive: A498 renal 28.7%

COc1nc2c(c(=O)n1C)CN(Cc1ccccc1)C=N2
inactive: HCT-15 colon 105% | HT29 colon 109% | SNB-75 CNS 78% | SNB-19 CNS 91.1% | U251 CNS 115% | UACC-62 melanoma 116% | LOX IMVI melanoma 98.1% | SK-MEL-28 melanoma 108% | SK-MEL-2 melanoma 106% | EKVX NSCLC 111% | SN12C renal 116% | UO-31 renal 77.3% | ACHN renal 106% | CAKI-1 renal 98.1% | A498 renal 131% | CCRF-CEM leukemia 103% | MOLT-4 leukemia 105%

COc1cc(/C=C/C(=O)c2ccc(O)c(CN3CCN(c4cc5c(cc4F)c(=O)c(C(=O)O)cn5C4CC4)CC3)c2)cc(OC)c1OC
active: CCRF-CEM leukemia 9.83%
inactive: HCT-15 colon 19.3% | HT29 colon 10.3% | SNB-75 CNS 57.7% | SNB-19 CNS 75.7% | PC-3 prostate 47.1% | SK-MEL-5 melanoma 64% | UACC-62 melanoma 59.9% | LOX IMVI melanoma 20.7% | SK-MEL-28 melanoma 59.3% | SK-MEL-2 melanoma 66.2% | EKVX NSCLC 49.4% | SN12C renal 38.2% | UO-31 renal 47.4% | TK-10 renal 107% | ACHN renal 46.1% | CAKI-1 renal 54.7% | A498 renal 93% | MOLT-4 leukemia 33.3%

COc1cc(/C=C/C(=O)c2c(C)oc3nc[nH]c(=O)c23)cc(OC)c1OC
inactive: HCT-15 colon 49.3% | HT29 colon 90.7% | SNB-75 CNS 78% | SNB-19 CNS 93.6% | PC-3 prostate 83.4% | SK-MEL-5 melanoma 89.9% | UACC-62 melanoma 87% | LOX IMVI melanoma 66.2% | SK-MEL-28 melanoma 93.9% | SK-MEL-2 melanoma 82.5% | EKVX NSCLC 61.9% | SN12C renal 79.8% | UO-31 renal 63.2% | TK-10 renal 151% | ACHN renal 74.7% | CAKI-1 renal 72.7% | A498 renal 93.4% | CCRF-CEM leukemia 34% | MOLT-4 leukemia 68.4%

C=CC(=O)Nc1cccc(-c2nc(SC)nc(Nc3ccccc3OC)c2C#N)c1
inactive: HCT-15 colon 16.9% | SNB-75 CNS 24.4% | SNB-19 CNS 74.5% | PC-3 prostate 31.9% | SK-MEL-5 melanoma 66.7% | UACC-62 melanoma 75% | LOX IMVI melanoma 16.9% | SK-MEL-28 melanoma 50.8% | SK-MEL-2 melanoma 73.9% | EKVX NSCLC 63.7% | SN12C renal 48.4% | UO-31 renal 19.2% | TK-10 renal 36.1% | ACHN renal 37.7% | CAKI-1 renal 56.6% | A498 renal 61.4% | CCRF-CEM leukemia 40.8% | MOLT-4 leukemia 33.4%
active: HT29 colon 2.25%

COc1ccc(-c2nc3ccc(-c4nc5ccc(N6CCN(c7ccccc7)CC6)cc5[nH]4)cc3[nH]2)cc1OC
active: HT29 colon -91% | SNB-19 CNS -1.62% | PC-3 prostate -31.5% | LOX IMVI melanoma -91.8% | SK-MEL-28 melanoma -47.5% | CCRF-CEM leukemia 6.07% | MOLT-4 leukemia -5.57%
inactive: HCT-15 colon 15.8% | SNB-75 CNS 45.6% | SK-MEL-5 melanoma 43.4% | UACC-62 melanoma 41.6% | SK-MEL-2 melanoma 89% | EKVX NSCLC 40.1% | SN12C renal 52% | UO-31 renal 99.6% | TK-10 renal 12.4% | ACHN renal 44.8% | CAKI-1 renal 65.3% | A498 renal 88.4%

O=C1c2cc3c(cc2-c2c1c1cc(F)c(F)cc1c(=O)n2CCCn1ccnc1)OCO3
inactive: SNB-75 CNS 24.4% | SNB-19 CNS 15.7% | SK-MEL-28 melanoma 34.8% | EKVX NSCLC 30.9%
active: HCT-15 colon 4.66% | HT29 colon 3.52% | PC-3 prostate 9.43% | SK-MEL-5 melanoma -74.9% | UACC-62 melanoma -61.4% | LOX IMVI melanoma -20.4% | SK-MEL-2 melanoma -11.2% | SN12C renal -1.14% | UO-31 renal -23.7% | ACHN renal -55.7% | CAKI-1 renal 3.03% | A498 renal -74.1% | CCRF-CEM leukemia 7.04% | MOLT-4 leukemia -14.3%

O=S(=O)(Nc1ccc(I)cc1F)c1ccc(-c2cnc(C3CC3)o2)cc1
inactive: HCT-15 colon 25.5% | HT29 colon 15.9% | SNB-75 CNS 15.4% | SNB-19 CNS 62.8% | PC-3 prostate 68% | SK-MEL-5 melanoma 62.8% | UACC-62 melanoma 32.8% | LOX IMVI melanoma 52.5% | SK-MEL-28 melanoma 61.7% | SK-MEL-2 melanoma 40.7% | EKVX NSCLC 68.5% | SN12C renal 71.5% | UO-31 renal 70.1% | TK-10 renal 88.6% | ACHN renal 77.2% | CAKI-1 renal 40.9% | MOLT-4 leukemia 37.5%
active: A498 renal -10%

COc1cccc(-c2nc3sccn3c2-c2ccnc(NCCNS(=O)(=O)c3ccccc3)c2)c1
active: SK-MEL-5 melanoma -39.3% | UACC-62 melanoma -31.3% | UO-31 renal 5.71% | CAKI-1 renal 9.12%
inactive: HCT-15 colon 11.8% | HT29 colon 23.6% | SNB-75 CNS 15.2% | SNB-19 CNS 51.6% | PC-3 prostate 11.3% | LOX IMVI melanoma 24% | SK-MEL-28 melanoma 50% | SK-MEL-2 melanoma 30.1% | EKVX NSCLC 29.8% | SN12C renal 28.9% | TK-10 renal 55.5% | ACHN renal 10.4% | A498 renal 44.2% | CCRF-CEM leukemia 10.1% | MOLT-4 leukemia 12%

CSc1nc(-c2cccc(NC(=O)CCl)c2)c(C#N)c(=O)n1C
inactive: HCT-15 colon 11% | SNB-75 CNS 54% | SNB-19 CNS 86.6% | PC-3 prostate 77.5% | SK-MEL-5 melanoma 79.4% | UACC-62 melanoma 60.4% | SK-MEL-28 melanoma 87.3% | SK-MEL-2 melanoma 70.9% | EKVX NSCLC 70.8% | SN12C renal 81% | TK-10 renal 117% | ACHN renal 73.9% | CAKI-1 renal 83.7% | A498 renal 90.2% | MOLT-4 leukemia 14%
active: HT29 colon -33.7% | LOX IMVI melanoma -91.6% | UO-31 renal -53.2% | CCRF-CEM leukemia -16.5%

O=C(N=Nc1c(O)[nH]c2ccccc12)c1cc(-c2ccccc2)on1
inactive: HCT-15 colon 102% | HT29 colon 104% | SNB-75 CNS 53.7% | SNB-19 CNS 100% | PC-3 prostate 101% | SK-MEL-5 melanoma 100% | UACC-62 melanoma 99.6% | LOX IMVI melanoma 95.9% | SK-MEL-28 melanoma 108% | SK-MEL-2 melanoma 108% | EKVX NSCLC 92% | SN12C renal 96% | UO-31 renal 85.4% | TK-10 renal 123% | ACHN renal 97.2% | CAKI-1 renal 86.7% | A498 renal 103% | MOLT-4 leukemia 104%
